Laboratory results published in the supplement of paper PMC10849652.
Targets with a hit are over-represented here; the source holds about 7,900 in all. About 0.6% of all pairs of compound and target were hits.

The targets below were run with CNC(=O)C1=CC=CC=C1NC2=NC(=NC=C2Cl)NC3=C(C=C(C=C3)N4CCOCC4)OC (assay: log2 fold change, soluble protein after heating vs DMSO (PISA); higher = thermal stabilisation; K562 cells, 10 uM, 30 min; active = over 0.2 and 3.5 SD of the protein, either way, in both replicates (recomputed)).
Procedure, shortened: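 K562 cells (2×10^6 cells/mL) were treated with 10 μM compound for 30 min, and aliquots were heated for 3 min over 48°C-58°C. Pooled aliquots were extracted in PBS with 0.5% NP-40 at 4°C, and the supernatant after 21,000xg for 90 min was measured by TMTpro 16plex LC-MS/MS with channel sums equalised. Reported thermal stability, relative to control samples and from duplicates, is a log2 fold change.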

Sequence of UniProt O75792 (O75792 whole entry, looked up): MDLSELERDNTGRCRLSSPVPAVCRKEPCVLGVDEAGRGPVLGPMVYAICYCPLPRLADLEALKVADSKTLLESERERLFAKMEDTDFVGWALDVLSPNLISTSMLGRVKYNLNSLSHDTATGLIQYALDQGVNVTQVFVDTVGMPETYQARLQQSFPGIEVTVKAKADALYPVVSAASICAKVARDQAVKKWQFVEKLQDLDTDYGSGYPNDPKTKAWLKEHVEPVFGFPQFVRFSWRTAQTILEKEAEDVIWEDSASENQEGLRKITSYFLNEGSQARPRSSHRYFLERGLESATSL
Sequence of UniProt Q92930 (Q92930 whole entry, looked up): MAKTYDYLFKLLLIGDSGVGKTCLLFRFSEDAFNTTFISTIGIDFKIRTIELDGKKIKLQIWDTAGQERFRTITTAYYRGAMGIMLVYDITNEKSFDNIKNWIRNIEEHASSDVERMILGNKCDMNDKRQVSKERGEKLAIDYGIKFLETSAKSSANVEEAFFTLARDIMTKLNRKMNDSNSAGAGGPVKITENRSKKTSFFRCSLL
Sequence of UniProt Q7L4I2 (Q7L4I2 whole entry, looked up): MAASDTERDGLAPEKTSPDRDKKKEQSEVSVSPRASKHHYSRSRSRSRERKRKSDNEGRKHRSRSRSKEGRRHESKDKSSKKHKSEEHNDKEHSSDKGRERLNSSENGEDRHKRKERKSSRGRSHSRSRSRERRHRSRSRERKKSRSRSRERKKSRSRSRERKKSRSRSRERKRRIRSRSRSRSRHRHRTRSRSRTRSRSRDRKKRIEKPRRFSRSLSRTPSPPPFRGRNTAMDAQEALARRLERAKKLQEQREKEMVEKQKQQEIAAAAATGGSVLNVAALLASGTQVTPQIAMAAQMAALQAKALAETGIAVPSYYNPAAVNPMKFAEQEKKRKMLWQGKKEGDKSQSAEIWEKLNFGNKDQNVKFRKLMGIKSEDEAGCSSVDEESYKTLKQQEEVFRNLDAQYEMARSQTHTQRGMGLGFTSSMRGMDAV
Sequence of UniProt O94885 (O94885 whole entry, looked up): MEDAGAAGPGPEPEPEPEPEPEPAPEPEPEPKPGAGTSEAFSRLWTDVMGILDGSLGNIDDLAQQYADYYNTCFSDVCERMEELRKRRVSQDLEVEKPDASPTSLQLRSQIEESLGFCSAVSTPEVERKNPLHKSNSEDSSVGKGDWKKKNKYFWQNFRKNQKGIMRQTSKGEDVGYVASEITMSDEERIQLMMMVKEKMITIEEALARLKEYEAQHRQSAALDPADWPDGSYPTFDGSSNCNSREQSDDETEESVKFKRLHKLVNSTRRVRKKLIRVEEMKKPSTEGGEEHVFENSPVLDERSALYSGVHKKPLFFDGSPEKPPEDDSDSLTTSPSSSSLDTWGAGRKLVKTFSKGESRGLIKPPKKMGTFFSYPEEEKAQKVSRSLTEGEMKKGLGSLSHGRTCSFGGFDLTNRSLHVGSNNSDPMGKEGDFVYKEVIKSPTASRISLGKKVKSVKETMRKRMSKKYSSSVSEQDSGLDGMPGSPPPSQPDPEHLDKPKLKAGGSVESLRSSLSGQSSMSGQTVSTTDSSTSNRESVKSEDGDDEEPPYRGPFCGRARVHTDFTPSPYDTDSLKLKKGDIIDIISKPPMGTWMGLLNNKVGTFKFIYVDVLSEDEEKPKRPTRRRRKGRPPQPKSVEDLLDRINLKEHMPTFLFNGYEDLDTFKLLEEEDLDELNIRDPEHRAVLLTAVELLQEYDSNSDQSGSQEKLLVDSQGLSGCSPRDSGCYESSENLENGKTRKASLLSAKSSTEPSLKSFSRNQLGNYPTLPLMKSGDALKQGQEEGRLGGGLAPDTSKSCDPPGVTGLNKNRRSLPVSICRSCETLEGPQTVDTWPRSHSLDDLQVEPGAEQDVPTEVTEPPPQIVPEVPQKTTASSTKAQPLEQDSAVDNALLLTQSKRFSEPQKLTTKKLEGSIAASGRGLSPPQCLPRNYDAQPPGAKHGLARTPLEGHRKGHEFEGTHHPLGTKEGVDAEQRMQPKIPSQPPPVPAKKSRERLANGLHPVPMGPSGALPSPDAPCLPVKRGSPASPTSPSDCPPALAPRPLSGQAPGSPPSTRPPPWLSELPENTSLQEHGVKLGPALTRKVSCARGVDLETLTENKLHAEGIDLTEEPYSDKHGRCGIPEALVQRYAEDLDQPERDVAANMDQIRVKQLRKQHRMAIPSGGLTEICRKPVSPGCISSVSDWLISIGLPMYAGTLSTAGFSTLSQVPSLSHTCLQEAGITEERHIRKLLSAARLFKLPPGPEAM
Sequence of UniProt Q96D15 (Q96D15 whole entry, looked up): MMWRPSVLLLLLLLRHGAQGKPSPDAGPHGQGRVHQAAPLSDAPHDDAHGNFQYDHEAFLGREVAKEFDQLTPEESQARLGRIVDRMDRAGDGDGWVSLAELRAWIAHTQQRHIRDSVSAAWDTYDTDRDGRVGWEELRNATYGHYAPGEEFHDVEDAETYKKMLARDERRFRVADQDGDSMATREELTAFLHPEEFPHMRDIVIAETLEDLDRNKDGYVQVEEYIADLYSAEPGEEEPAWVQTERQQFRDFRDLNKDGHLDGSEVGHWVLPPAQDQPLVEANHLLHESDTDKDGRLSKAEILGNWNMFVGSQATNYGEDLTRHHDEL
Sequence of UniProt Q96I25 (Q96I25 whole entry, looked up): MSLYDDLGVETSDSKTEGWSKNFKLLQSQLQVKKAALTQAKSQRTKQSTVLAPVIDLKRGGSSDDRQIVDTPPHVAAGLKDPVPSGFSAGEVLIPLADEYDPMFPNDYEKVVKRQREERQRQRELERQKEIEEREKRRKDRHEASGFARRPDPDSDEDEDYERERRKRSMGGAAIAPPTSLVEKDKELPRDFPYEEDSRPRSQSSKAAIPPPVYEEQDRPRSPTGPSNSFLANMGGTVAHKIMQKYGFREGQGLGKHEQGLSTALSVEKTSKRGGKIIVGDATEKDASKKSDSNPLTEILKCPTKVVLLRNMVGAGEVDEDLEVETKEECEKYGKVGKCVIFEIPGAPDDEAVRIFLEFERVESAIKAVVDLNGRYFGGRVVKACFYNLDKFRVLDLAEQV
Sequence of UniProt O95059 (O95059 whole entry, looked up): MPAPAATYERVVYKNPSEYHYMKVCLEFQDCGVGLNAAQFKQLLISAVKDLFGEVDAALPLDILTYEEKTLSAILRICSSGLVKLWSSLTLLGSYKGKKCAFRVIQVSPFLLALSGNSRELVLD
Sequence of UniProt Q8WWV3 (Q8WWV3 whole entry, looked up): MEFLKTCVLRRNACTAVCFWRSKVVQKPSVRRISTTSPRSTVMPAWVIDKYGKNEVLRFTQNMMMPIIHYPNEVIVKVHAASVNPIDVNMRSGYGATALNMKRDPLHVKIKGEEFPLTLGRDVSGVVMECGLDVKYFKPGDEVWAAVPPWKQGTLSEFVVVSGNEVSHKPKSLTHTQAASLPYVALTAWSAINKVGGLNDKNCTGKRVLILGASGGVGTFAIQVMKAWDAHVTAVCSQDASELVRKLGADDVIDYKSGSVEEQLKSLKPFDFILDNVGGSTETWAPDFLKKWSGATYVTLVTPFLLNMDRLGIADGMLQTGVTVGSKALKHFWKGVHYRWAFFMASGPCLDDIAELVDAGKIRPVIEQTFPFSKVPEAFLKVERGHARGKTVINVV
Sequence of UniProt Q8N122 (Q8N122 whole entry, looked up): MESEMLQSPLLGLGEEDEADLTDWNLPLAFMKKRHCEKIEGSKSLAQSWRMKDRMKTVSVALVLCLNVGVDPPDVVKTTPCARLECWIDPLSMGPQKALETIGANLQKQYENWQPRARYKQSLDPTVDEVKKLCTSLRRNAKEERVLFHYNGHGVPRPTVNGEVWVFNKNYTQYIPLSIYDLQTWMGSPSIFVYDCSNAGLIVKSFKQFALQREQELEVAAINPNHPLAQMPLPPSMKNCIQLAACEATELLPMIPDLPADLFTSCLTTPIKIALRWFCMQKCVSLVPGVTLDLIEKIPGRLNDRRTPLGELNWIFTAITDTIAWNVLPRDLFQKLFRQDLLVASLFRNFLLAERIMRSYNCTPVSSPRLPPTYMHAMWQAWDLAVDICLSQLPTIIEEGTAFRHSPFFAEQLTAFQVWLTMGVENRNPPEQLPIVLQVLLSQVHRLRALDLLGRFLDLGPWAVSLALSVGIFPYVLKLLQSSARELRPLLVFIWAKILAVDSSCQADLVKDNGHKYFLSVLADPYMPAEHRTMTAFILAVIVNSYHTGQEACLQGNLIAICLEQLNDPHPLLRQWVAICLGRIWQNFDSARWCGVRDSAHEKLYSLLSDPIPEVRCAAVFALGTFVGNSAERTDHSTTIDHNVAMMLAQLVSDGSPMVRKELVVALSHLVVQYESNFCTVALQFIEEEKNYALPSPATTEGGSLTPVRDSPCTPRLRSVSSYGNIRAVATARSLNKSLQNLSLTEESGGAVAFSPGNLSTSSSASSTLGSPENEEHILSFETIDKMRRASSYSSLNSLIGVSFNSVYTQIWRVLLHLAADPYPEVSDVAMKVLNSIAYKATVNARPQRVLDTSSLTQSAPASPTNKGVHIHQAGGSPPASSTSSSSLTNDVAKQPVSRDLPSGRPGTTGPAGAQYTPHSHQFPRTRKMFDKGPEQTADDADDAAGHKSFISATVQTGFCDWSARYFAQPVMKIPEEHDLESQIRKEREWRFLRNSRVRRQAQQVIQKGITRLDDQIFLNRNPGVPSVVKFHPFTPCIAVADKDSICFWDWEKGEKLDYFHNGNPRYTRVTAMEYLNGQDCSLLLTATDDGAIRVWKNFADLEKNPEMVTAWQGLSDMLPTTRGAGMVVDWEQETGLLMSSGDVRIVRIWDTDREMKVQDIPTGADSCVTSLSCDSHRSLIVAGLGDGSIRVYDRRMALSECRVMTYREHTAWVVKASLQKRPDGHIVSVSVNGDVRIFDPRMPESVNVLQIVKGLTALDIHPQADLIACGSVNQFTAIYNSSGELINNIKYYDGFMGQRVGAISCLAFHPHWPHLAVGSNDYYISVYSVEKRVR

log2 fold change, active:
RSRC1 (UniProt Q96IZ7) -0.215

log2 fold change, inactive:
SCAF11 (UniProt Q99590) -0.077
SASH1 (UniProt O94885) -0.019
RRP9 (UniProt O43818) -0.069
SLC1A5 (UniProt Q15758) -0.09
RRP12 (UniProt Q5JTH9) -0.057
RSRC2 (UniProt Q7L4I2) -0.125
RBM17 (UniProt Q96I25) -0.03
RAB8B (UniProt Q92930) 0.006
RPP14 (UniProt O95059) -0.039
RNASEH2A (UniProt O75792) 0.029
RNF187 (UniProt Q5TA31) -0.084
SCO2 (UniProt O43819) -0.042
RPL31 (UniProt P62899) 0.096
RNF14 (UniProt Q9UBS8) 0.007
SCAF8 isoform 2 (UniProt Q9UPN6) -0.085
RBM4 (UniProt Q9BWF3) -0.052
RPRD1B (UniProt Q9NQG5) 0.055
RNF2 (UniProt Q99496) 0.091
RPTOR (UniProt Q8N122) -0.044
SLC12A5 (UniProt Q9H2X9) -0.007
RPS6KA1 isoform 2 (UniProt Q15418) -0.088
RCN3 (UniProt Q96D15) -0.076
RRP36 (UniProt Q96EU6) 0.073
RTN4IP1 (UniProt Q8WWV3) -0.066
RPS4X (UniProt P62701) 0.063
RECQL (UniProt P46063) 0.061
RPS27A (UniProt P62979) 0.05
RAC3 (UniProt P60763) -0.064
SART3, A0A499FI31 0.021
RAC1 (UniProt P63000) -0.009
RBM22 (UniProt Q9NW64) -0.037
RFC3 (UniProt P40938) 0.031
